Targets with a hit are over-represented here; the source holds about 7,900 in all. About 0.6% of all pairs of compound and target were hits.

Sequence of UniProt Q9Y6I9 (Q9Y6I9 whole entry, looked up): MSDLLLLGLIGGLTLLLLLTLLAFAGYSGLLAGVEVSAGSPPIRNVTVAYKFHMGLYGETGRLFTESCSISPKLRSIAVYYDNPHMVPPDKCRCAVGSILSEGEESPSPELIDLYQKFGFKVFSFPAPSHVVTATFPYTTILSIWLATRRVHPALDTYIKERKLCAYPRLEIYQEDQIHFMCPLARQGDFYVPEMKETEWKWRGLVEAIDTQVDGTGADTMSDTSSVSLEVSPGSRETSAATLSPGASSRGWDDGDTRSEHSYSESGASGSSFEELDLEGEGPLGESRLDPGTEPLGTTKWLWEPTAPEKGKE
Sequence of UniProt Q92544 (Q92544 whole entry, looked up): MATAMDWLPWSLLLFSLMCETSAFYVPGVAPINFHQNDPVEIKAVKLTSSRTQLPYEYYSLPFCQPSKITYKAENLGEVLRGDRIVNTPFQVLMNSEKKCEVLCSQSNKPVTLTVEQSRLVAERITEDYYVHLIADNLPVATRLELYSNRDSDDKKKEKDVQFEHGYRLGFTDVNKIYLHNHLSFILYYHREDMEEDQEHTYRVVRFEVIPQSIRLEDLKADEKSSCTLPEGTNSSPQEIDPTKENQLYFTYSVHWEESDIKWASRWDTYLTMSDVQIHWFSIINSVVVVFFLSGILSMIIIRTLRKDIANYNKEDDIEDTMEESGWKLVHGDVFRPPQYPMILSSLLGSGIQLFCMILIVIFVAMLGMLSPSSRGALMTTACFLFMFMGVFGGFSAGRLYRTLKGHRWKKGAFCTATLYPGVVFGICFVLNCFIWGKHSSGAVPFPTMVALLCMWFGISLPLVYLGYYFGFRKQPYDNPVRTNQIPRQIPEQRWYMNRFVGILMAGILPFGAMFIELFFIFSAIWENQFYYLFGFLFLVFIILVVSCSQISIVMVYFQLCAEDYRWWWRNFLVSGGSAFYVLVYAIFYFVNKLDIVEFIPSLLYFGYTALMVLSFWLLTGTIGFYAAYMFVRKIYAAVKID
Sequence of UniProt P35270 (P35270 whole entry, looked up): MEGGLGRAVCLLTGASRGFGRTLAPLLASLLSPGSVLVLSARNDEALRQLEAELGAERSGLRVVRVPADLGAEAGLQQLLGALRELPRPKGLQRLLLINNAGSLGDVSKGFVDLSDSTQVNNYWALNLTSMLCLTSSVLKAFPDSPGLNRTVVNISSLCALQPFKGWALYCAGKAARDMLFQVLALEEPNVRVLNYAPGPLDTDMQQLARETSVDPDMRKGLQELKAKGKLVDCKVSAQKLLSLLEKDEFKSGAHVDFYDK
Sequence of UniProt Q92581 (Q92581 whole entry, looked up): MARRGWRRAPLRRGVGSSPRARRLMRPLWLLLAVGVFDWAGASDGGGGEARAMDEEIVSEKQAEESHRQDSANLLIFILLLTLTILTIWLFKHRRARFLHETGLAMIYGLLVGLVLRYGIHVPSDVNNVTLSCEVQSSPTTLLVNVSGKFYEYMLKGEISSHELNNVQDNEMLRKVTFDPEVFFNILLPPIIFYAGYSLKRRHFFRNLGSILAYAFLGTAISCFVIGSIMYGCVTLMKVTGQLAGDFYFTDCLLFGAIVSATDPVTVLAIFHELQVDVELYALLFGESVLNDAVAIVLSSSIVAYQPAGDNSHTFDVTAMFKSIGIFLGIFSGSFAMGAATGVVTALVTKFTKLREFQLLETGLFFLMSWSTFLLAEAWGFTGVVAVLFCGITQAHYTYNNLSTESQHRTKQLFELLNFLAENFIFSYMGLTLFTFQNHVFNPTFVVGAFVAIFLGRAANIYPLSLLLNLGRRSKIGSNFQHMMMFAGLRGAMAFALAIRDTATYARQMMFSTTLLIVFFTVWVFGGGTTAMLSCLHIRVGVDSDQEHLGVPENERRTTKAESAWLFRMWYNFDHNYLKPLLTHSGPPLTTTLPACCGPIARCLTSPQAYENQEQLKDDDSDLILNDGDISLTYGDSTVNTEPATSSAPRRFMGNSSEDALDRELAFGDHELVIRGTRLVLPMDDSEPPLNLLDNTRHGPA
Sequence of UniProt Q13573 (Q13573 whole entry, looked up): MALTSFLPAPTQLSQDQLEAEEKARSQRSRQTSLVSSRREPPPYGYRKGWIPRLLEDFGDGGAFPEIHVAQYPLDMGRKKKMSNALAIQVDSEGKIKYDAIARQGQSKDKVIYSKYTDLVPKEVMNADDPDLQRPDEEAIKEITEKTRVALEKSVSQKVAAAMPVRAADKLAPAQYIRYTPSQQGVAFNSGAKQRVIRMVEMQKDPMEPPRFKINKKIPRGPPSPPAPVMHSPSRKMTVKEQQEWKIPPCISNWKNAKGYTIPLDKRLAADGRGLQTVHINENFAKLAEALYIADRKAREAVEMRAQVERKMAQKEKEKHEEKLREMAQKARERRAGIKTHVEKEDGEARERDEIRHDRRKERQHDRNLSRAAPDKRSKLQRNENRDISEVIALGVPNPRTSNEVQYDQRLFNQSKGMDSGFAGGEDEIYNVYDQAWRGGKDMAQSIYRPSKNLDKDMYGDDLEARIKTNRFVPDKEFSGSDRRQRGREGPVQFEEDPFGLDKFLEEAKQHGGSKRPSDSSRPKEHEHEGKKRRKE
Sequence of UniProt Q8WU79 (Q8WU79 whole entry, looked up): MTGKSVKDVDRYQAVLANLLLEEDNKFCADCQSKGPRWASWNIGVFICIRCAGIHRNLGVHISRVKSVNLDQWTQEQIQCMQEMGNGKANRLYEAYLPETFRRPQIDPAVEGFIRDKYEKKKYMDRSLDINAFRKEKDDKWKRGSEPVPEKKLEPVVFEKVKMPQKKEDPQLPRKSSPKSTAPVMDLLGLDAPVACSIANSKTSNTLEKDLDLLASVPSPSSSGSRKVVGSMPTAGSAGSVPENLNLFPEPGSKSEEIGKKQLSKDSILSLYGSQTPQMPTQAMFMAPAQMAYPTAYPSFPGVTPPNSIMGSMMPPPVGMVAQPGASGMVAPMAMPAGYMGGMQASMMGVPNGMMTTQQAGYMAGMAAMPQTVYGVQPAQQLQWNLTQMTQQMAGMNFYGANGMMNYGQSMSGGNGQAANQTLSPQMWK
Sequence of UniProt Q92844 (Q92844 whole entry, looked up): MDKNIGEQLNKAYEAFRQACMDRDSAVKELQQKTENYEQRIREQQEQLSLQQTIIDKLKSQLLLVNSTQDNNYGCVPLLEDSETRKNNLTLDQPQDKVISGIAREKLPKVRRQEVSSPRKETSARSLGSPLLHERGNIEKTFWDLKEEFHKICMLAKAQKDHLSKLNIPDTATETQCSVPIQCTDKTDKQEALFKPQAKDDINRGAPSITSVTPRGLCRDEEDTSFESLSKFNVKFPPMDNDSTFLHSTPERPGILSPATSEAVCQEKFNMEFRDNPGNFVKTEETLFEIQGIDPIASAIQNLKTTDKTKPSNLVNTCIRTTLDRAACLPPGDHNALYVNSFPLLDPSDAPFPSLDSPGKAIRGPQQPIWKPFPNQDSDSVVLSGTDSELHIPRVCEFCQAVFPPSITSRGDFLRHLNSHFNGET
Sequence of UniProt Q969G3 (Q969G3 whole entry, looked up): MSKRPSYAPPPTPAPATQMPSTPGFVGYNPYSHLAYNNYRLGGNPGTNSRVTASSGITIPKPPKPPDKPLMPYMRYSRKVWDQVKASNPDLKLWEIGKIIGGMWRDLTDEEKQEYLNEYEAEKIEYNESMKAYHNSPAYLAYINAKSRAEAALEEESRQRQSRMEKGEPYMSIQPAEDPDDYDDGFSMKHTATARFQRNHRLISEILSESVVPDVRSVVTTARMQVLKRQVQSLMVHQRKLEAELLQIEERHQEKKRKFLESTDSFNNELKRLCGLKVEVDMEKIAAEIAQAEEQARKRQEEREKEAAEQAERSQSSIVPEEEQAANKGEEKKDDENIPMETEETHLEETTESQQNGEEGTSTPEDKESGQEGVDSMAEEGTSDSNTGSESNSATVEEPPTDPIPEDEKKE
Sequence of UniProt Q9BW92 (Q9BW92 whole entry, looked up): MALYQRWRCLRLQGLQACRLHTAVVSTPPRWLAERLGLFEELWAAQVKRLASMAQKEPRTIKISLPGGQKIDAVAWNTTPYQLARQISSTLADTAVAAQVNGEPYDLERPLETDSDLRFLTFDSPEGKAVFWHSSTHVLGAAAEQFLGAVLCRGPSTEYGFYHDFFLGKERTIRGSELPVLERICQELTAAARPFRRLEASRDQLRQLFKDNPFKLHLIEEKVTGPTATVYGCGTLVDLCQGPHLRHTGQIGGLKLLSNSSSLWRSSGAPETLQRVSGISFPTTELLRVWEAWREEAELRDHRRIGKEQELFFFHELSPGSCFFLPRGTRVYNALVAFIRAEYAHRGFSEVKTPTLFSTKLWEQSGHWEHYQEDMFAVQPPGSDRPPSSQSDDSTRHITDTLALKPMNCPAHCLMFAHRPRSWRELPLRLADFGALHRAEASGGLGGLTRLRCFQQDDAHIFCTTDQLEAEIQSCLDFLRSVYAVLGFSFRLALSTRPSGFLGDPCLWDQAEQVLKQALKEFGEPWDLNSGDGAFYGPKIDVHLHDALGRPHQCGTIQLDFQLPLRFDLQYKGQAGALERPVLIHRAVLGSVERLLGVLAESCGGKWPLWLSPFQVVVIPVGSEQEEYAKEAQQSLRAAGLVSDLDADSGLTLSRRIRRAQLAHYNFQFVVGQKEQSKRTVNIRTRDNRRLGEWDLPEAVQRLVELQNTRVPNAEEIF

Compound in this assay: c1cn2cc(-c3ccc4cn[nH]c4c3)nc(Nc3ccc(N4CCOCC4)cc3)c2n1 [entospletinib]
Description: log2 fold change, soluble protein after heating vs DMSO (PISA); higher = thermal stabilisation; K562 cells, 10 uM, 30 min; active = over 0.2 and 3.5 SD of the protein, either way, in both replicates (recomputed). The method in brief:
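Values are thermal stability changes relative to control samples and are taken from duplicates. They are stated as log2 fold changes. Before quantification by TMTpro 16plex LC-MS/MS with equalised channel sums, K562 cells at 2×10^6 cells/mL were treated with 10 μM compound for 30 min, heated in aliquots for 3 min across 48°C-58°C, pooled, extracted in PBS with 0.5% NP-40 at 4°C, and centrifuged at 21,000xg for 90 min to give the soluble supernatant.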
As to SPR (UniProt P35270), the log2 fold change was 0.057 (inactive).
SMAP2 (UniProt Q8WU79): the log2 fold change is 0.019 (inactive).
To SLC9A6 isoform 2 (UniProt Q92581) belongs -0.004 (inactive); to STK39 (UniProt Q9UEW8), -0.007 (inactive); to SNW1 (UniProt Q13573), 0.087 (inactive).
To TM9SF4 (UniProt Q92544) belongs 0.022 (inactive).
To TBRG4 (UniProt Q969Z0) belongs -0.027 (inactive); to SMARCE1 (UniProt Q969G3), -0.117 (inactive); to STXBP5 (UniProt Q5T5C0), 0.01 (inactive).
For TANK (UniProt Q92844), the log2 fold change was -0.076 (inactive).
To TARS2 (UniProt Q9BW92) belongs -0.072 (inactive); to TEX264 (UniProt Q9Y6I9), 0.601 (active).

The values above are taken from the supplement of paper PMC10849652.
